# Reference: PubChem BioAssay (NCATS)
# Inconclusive results are not listed. Where a call stands in place of a potency, no number is given. Values without a mark were called inactive. Active and inactive are the calls of the source. Calls follow the shape of the dose curve; as a rule, active = well fitted curve in the direction sought with a large enough effect; inconclusive = small, poorly fitted or top-dose-only effect, or another doubt; inactive = no such curve, though single readings can be large; an effect the other way counts as inactive or inconclusive. Peptide text beside a SMILES is read from it.
# Tests used:
# [1] = target: Cellular tumor antigen p53 (Homo sapiens) (UniProt P04637); assay: Primary qHTS for small molecule compounds that upregulate eGFP-tagged delta133p53alpha (in N-terminal) cells. (AID 2060322); conditions: NCI-H358 eGFP-delta133p53alpha fluorescence, 24 h; activation: stronger effect = higher value; also: nearly all actives have a fitted effect of over 75% in size; also: potency is read from the fitted curve at half-maximal effect;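 as to activation: cells pre-induced with doxycycline then dosed without doxycycline; series mostly up to about 56 µM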
# Chain of Cellular tumor antigen p53 (Homo sapiens) (P04637 whole entry, looked up): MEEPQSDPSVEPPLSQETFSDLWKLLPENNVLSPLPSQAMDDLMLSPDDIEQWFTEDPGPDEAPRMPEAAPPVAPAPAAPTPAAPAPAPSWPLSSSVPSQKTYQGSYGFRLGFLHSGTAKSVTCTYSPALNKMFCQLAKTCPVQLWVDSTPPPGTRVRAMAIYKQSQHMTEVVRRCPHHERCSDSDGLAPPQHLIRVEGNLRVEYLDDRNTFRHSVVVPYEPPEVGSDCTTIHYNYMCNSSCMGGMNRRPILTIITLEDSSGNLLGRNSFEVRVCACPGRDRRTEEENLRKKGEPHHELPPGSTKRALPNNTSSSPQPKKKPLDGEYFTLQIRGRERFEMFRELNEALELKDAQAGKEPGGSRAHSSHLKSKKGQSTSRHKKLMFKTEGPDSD
# Outline: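 NCI-H358 cells pre-induced 24 h with 10 ng/ml doxycycline for eGFP-delta133p53alpha, plated dox-free and exposed 24 h at 37C to titrated compounds. Fixed, Hoechst-stained; gated GFP peak intensity by laser scanning cytometry, normalized to DMSO (0%) and 57.5 uM 5-azacytidine (100%).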
# [2] = target: Aldehyde dehydrogenase, mitochondrial (Homo sapiens) (UniProt P05091); assay: qHTS for Inhibitors of the Aldehyde Dehydrogenase Family (ALDH2) Primary screen (AID 2061308); also: nearly all actives have a fitted effect of over 55% in size
# [3] = target: Retinaldehyde dehydrogenase 3 (Homo sapiens) (UniProt P47895); assay: qHTS for Inhibitors of the Aldehyde Dehydrogenase Family (ALDH1A3) Primary screen (AID 2061315)
SMILES,activation [1],Potency [2],Potency [3],Potency [1],"activity change, negative = inhibition [2]","activity change, negative = inhibition [3]"
CC1=C(C)C(=O)OC(C(C)C2CCC3C4CC=C5CC(OC6OC(COC7OC(CO)C(O)C(O)C7O)C(O)C(O)C6O)CC(O)C5(C)C4CCC23C)C1 (stereo unspecified),9.16%,inactive,inactive,,,
C[C@H](C(=O)NC1CCCC1)N(C(=O)Cn1nnc(-c2ccc3c(c2)OCO3)n1)C1CCCCC1,9%,inactive,inactive,,,
COC(=O)Cn1nc(-c2cccc(OC)c2)c2ccccc21,-1.67%,inactive,inactive,,,
COC(=O)CCSCc1ccc(-c2onc(C)c2NC(=O)OC(C)c2ccccc2Cl)cc1 (stereo unspecified),-5.25%,inactive,inactive,,,
Cc1onc(C(=O)N2CCN(C(c3ccc(Cl)cc3)c3ccc(Cl)cc3)CC2)c1[N+](=O)[O-],10.7%,inactive,inactive,,,
CC(=O)N1CCN(Cc2ccc([C@H](C)Nc3nccc(N4C(=O)OC[C@@H]4C(C)C)n3)cc2)CC1,-16.1%,inactive,inactive,,,
c1ccc(N2CCN(CCc3nn[nH]n3)CC2)cc1,-1.43%,inactive,inactive,,,
OC[C@H]1O[C@@H](Oc2ccccc2)[C@H](O)[C@@H](O)[C@@H]1O,-0.893%,inactive,inactive,,,
COC(=O)CCc1cc2ccoc2c(OC)c1O[C@@H]1O[C@H](CO)[C@@H](O)[C@H](O)[C@H]1O,-27.7%,inactive,inactive,,,
C/C=C(\C)C(=O)O[C@H]1[C@@H](O[C@]2(COC(=O)CC(C)C)O[C@H](COC(=O)C(C)CC)[C@@H](OC(C)=O)[C@@H]2O)O[C@H](COC(C)=O)[C@@H](O)[C@@H]1O (stereo partly specified),9.16%,inactive,inactive,,,
CC(=O)c1c(C)cc(O)cc1O[C@@H]1O[C@H](CO)[C@@H](O)[C@H](O)[C@H]1O,-17.6%,inactive,inactive,,,
COc1cc(/C=C/C(=O)O[C@@H]2O[C@H](CO)[C@@H](O)[C@H](O)[C@H]2O)ccc1O,4.46%,inactive,inactive,,,
Nc1nc(-n2cc(C(=O)O)c(=O)c3cc(F)c(N4CC(O)C4)c(Cl)c32)c(F)cc1F,13%,inactive,inactive,,,
CC1(C)CC[C@]2(C(=O)O[C@@H]3O[C@H](CO)[C@@H](O)[C@H](O)[C@H]3O)CC[C@]3(C)C(=CCC4[C@@]5(C)CC[C@H](O[C@@H]6O[C@H](C(=O)O)[C@@H](O)[C@H](O)[C@H]6O)[C@@](C)(CO)C5CC[C@]43C)C2C1 (stereo partly specified),-1.53%,inactive,inactive,,,
CC1OC(=O)C[C@@H]2C(C(=O)O)=CO[C@@H](O[C@H]3O[C@H](CO)[C@@H](O)[C@H](O)[C@H]3O)[C@H]12 (stereo partly specified),-23.2%,inactive,inactive,,,
O=C(Nc1ccn(Cc2c(F)cccc2C(F)(F)F)n1)c1c(F)cccc1F,1.67%,inactive,inactive,,,
C=C[C@H]1[C@H](O[C@@H]2O[C@H](CO)[C@@H](O)[C@H](O)[C@H]2O)OC=C(C(=O)OC)[C@H]1CC(=O)O,-12.2%,inactive,inactive,,,
C[C@H](O)C(O)(C(=O)OCc1ccccc1NC(=O)CCC(N)C(=O)O)[C@H](C)O (stereo partly specified),-24.4%,inactive,inactive,,,
C=C(C)[C@@H]1CC[C@]2(C)CC[C@]3(C)C(CCC4[C@@]5(C)CC[C@H](O)C(C)(C)C5CC[C@]43C)C12 (stereo partly specified),-19.6%,inactive,inactive,,,
CC(=O)NC1CC(=O)C23C(=O)NC(Cc4c[nH]c5ccccc45)C2C(C)=C(C)C(O)C3/C=C/CC(C)/C=C(/C)C(O)C1O (stereo unspecified),8.93%,inactive,inactive,,,
CC1=CCC[C@@H]2[C@](CCc3ccoc3)(C(=O)O)[C@H](C)CC[C@@]12C,-28.2%,inactive,inactive,,,

SMILES,activation [1],Potency [2],Potency [3],Potency [1],"activity change, negative = inhibition [2]","activity change, negative = inhibition [3]"
COCCN(C)Cc1ccc2nc3sc(C(=O)N(C)C4CCCCC4)cn3c2c1,15.7%,inactive,inactive,,,
C=C[C@H]1[C@H](O[C@@H]2O[C@H](CO)[C@@H](O)[C@H](O)[C@H]2O)OC=C(C(=O)OC)[C@H]1C[C@@H]1N[C@H](C(=O)O)Cc2c1[nH]c1ccccc21,-4.58%,inactive,inactive,,,
C[C@@H]1O[C@@H](O[C@H]2[C@H](OC(=O)[C@]34CCC(C)(C)C[C@H]3C3=CCC5[C@@]6(C)C[C@@H](O)[C@@H](O)[C@@](C)(CO)C6[C@H](O)C[C@@]5(C)[C@]3(C)CC4)OC[C@H](O)[C@@H]2O)[C@H](O)[C@H](O)[C@H]1O[C@@H]1OC[C@@H](O)[C@H](O[C@H]2O[C@H](C)[C@@H](O)[C@H](O)[C@@H]2O)[C@H]1O (stereo partly specified),-2.68%,inactive,inactive,,,
CC1[C@@H](O)[C@@H](O)C2[C@]3(C)C(C[C@H]4OC(=O)[C@H](O)[C@]1(O)[C@@]24C)C(C)(O)C[C@H](O)[C@H]3O (stereo partly specified),-16%,inactive,inactive,,,
COc1ccc(CNC(=O)c2cc(-c3cncc(C)c3)ncc2-c2nccs2)nc1OC,0.477%,inactive,inactive,,,
CC1C(OC(=O)c2ccccc2)C(O)C2C(C(=O)O)=COC(OC3OC(CO)C(O)C(O)C3O)C12 (stereo unspecified),-16%,inactive,inactive,,,
C=C1CC[C@@H]2[C@](C)(CC[C@H](O)[C@@]2(C)CCC=C(C)C)[C@@H]1Cc1c[nH]c2ccccc12,-21.4%,inactive,inactive,,,
COC(=O)C1=C[C@@H](O)[C@@H](O)[C@H](O[C@@H]2O[C@H](COC(=O)/C=C/c3ccccc3)[C@@H](O)[C@H](O)[C@H]2O)C1,-3.05%,inactive,inactive,,,
C=C1CCC2C(C)(C)C(O)CCC2(C)C1CCC(C)CCO (stereo unspecified),6.25%,inactive,inactive,,,
C/C=C1/C[N+](C)([O-])C2Cc3c([nH]c4ccccc34)C(=O)CC1C2C(=O)OC (stereo unspecified),-9.82%,inactive,inactive,,,
C[C@@H]1CC[C@]2(C(=O)OC3OC(CO)C(O)C(O)C3O)CC[C@]3(C)C(=CCC4[C@@]5(C)CC[C@H](O)[C@](C)(C(=O)O)C5CC[C@]43C)C2[C@]1(C)O (stereo partly specified),-8.93%,inactive,inactive,,,
CCOC(=O)c1cnn(-c2ccccc2)c1NC(=O)c1cc2nc(-c3ccco3)cc(C(F)(F)Cl)n2n1,0.955%,inactive,inactive,,,
CC1=C(CO)C2(C)CCCC(C)(C)C2C(O)C1O (stereo unspecified),11.6%,inactive,inactive,,,
CC(=O)OC[C@H]1O[C@H](O[C@]2(CO)O[C@H](CO)[C@@H](OC(=O)/C=C/c3ccccc3)[C@@H]2O)[C@H](O)[C@@H](O)[C@@H]1O,-0.763%,inactive,inactive,,,
C=C1CC[C@@H](O)[C@]2(C)C[C@H]3OC(=O)C(=C)[C@H]3CC12 (stereo partly specified),,inactive,inactive,21.3 µM (active),,
CC(C)C1NC(=O)CNC(=O)C2CCCN2C(=O)C(Cc2c[nH]c3ccccc23)NC(=O)CNC(=O)C(Cc2ccc(O)cc2)NC(=O)CNC1=O (stereo unspecified) (cyclo(GVGYGWP); configuration not given here),-6.25%,inactive,inactive,,,
CC/C=C\CCO[C@@H]1O[C@H](CO)[C@@H](O)[C@H](O)[C@H]1O,-18.3%,inactive,inactive,,,
CC(=O)OCC1OC(OC2COC(OC3COC(OC4C(OC5C(CO)OC(OC6CCC7(C)C(CCC8(C)C7CC=C7C9CC(C)(C)CCC9(C(=O)OC9OC(CO)C(O)C(O)C9OC9OCC(OC%10OCC(O)(CO)C%10O)C(O)C9O)C(O)CC78C)C6(C)C)C(O)C5O)OCC(O)C4O)C(O)C3O)C(O)C2O)C(OC(=O)/C=C/c2ccccc2)C(O)C1OC(C)=O (stereo unspecified),11.5%,,,,6.5% [at 11.2 µM],-8.22% [at 11.2 µM]
OC[C@H]1O[C@@H](n2cnc3c(NCc4ccc(O)cc4)ncnc32)[C@H](O)[C@@H]1O,13.7%,inactive,inactive,,,
CC12CCC(=O)C=C1C(O)CC1C2C(O)CC2(C)C1CC[C@]2(O)C(=O)CO (stereo partly specified),5.67%,inactive,inactive,,,
CC1=C2C3OC(=O)C(C)C3(O)CCC2(C)CCC1=O (stereo unspecified),-20.5%,inactive,inactive,,,
